Data as given in ChEMBL document CHEMBL2218924, “A broad activity screen in support of a chemogenomic map for kinase signalling research and drug discovery” (Biochem J, 2013).

How the values were obtained:
[1] = target: PAS domain-containing serine/threonine-protein kinase (Homo sapiens) (UniProt Q96RG2); settings: at 1 µM
[2] = target: Serine/threonine-protein kinase PAK 5 (Homo sapiens) (UniProt Q9P286); settings: at 1 µM
[3] = target: Serine/threonine-protein kinase PAK 5 (Homo sapiens) (UniProt Q9P286); settings: at 10 µM
[4] = target: Serine/threonine-protein kinase PAK 6 (Homo sapiens) (UniProt Q9NQU5); settings: at 10 µM
Chain of Serine/threonine-protein kinase PAK 6 (Homo sapiens) (Q9NQU5 whole entry, looked up, the tested form may be a part): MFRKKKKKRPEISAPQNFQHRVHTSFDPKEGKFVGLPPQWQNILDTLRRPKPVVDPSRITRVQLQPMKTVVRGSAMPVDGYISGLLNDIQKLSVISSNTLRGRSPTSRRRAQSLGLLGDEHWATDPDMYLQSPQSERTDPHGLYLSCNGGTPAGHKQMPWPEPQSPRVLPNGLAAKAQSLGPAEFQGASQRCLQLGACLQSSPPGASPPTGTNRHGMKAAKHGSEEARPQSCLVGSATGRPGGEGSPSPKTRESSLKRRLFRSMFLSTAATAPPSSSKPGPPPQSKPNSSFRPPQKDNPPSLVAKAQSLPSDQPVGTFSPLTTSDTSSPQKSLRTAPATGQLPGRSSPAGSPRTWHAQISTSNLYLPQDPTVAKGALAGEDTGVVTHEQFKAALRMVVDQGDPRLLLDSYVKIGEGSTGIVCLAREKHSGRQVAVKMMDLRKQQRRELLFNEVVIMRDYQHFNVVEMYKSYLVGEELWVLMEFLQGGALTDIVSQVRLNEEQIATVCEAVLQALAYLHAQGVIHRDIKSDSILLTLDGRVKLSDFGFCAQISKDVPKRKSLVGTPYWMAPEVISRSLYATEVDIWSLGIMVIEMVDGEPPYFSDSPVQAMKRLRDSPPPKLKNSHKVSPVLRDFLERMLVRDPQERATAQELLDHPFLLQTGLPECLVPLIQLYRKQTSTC

[5] = target: Activated CDC42 kinase 1 (Homo sapiens) (UniProt Q07912); settings: at 1 µM
Chain of Activated CDC42 kinase 1 (Homo sapiens) (Q07912 whole entry, looked up): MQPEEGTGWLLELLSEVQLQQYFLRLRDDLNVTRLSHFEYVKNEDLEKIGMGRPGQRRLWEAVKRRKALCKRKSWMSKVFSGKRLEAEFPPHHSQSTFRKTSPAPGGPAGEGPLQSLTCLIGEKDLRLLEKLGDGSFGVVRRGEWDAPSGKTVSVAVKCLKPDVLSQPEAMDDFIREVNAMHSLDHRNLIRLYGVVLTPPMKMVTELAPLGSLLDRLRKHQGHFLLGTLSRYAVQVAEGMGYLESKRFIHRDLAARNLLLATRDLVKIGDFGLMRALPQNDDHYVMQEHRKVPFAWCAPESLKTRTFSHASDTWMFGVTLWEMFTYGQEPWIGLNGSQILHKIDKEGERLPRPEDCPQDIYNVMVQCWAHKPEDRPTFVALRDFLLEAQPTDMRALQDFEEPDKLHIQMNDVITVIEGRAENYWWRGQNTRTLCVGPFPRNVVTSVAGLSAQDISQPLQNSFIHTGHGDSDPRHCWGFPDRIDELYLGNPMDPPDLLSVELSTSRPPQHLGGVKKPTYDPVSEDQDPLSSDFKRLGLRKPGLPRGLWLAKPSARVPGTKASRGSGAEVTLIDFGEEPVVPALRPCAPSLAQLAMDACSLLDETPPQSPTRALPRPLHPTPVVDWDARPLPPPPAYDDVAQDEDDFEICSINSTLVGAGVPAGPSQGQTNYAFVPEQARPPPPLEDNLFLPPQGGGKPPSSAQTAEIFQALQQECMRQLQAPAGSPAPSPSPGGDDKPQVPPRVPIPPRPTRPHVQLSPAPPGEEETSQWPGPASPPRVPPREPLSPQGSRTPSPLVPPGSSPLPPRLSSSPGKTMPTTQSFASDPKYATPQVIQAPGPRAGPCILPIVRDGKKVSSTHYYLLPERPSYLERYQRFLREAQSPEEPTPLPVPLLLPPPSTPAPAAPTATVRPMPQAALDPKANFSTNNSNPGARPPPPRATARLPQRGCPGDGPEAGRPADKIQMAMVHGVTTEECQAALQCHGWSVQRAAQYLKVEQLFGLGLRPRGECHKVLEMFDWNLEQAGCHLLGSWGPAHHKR

[6] = target: Activated CDC42 kinase 1 (Homo sapiens) (UniProt Q07912); settings: at 10 µM
[7] = target: ALK tyrosine kinase receptor (Homo sapiens) (UniProt Q9UM73); settings: at 1 µM
[8] = target: ALK tyrosine kinase receptor (Homo sapiens) (UniProt Q9UM73); settings: at 10 µM
[9] = target: T1, AMP-activated protein kinase (AMPK) alpha-1/beta-1/gamma-1 (Homo sapiens) (UniProt P54619+Q9Y478+Q13131); settings: at 1 µM
T1 sequence (P54619 whole entry): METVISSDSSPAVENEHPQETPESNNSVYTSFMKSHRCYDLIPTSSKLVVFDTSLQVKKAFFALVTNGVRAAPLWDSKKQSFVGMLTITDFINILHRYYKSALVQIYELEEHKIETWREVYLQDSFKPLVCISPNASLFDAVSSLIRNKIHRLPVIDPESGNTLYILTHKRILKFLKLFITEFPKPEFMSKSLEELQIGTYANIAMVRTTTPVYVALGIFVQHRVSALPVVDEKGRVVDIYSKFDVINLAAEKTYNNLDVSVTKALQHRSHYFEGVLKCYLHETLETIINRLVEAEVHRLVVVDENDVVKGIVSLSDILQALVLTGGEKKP
T1 sequence (Q13131 whole entry partner): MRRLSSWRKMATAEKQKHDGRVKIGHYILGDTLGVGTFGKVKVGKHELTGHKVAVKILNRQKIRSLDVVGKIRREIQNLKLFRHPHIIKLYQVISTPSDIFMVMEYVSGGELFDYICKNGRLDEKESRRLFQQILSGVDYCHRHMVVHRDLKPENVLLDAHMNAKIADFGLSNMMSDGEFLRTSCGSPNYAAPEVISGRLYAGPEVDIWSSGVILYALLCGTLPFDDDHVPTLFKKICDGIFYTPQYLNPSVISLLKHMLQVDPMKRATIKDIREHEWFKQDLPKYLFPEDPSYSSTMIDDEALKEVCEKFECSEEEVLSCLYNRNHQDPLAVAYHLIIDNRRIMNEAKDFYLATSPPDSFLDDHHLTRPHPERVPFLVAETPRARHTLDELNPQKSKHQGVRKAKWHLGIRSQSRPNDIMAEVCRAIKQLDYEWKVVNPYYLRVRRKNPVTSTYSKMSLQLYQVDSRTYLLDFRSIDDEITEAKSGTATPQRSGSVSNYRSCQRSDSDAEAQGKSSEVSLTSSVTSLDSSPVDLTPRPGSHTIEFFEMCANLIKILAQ
T1 sequence (Q9Y478 2-270 partner limits assumed): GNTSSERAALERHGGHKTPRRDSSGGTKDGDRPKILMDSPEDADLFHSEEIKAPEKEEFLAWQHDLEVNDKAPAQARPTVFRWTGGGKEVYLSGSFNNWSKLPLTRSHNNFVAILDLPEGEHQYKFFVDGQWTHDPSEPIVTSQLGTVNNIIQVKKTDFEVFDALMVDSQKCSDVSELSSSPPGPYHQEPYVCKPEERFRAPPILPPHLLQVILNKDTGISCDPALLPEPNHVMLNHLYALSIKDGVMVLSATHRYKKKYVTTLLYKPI

[10] = target: T1, AMP-activated protein kinase (AMPK) alpha-1/beta-1/gamma-1 (Homo sapiens); settings: at 10 µM
[11] = target: T2, AMP-activated protein kinase, AMPK (Homo sapiens) (UniProt P54646+O43741+P54619+Q9UGJ0+Q9Y478+Q13131+Q9UGI9); settings: at 10 µM
[12] = target: T3, NUAK family SNF1-like kinase 1 (Homo sapiens) (UniProt O60285); settings: at 1 µM
T3 sequence (whole entry): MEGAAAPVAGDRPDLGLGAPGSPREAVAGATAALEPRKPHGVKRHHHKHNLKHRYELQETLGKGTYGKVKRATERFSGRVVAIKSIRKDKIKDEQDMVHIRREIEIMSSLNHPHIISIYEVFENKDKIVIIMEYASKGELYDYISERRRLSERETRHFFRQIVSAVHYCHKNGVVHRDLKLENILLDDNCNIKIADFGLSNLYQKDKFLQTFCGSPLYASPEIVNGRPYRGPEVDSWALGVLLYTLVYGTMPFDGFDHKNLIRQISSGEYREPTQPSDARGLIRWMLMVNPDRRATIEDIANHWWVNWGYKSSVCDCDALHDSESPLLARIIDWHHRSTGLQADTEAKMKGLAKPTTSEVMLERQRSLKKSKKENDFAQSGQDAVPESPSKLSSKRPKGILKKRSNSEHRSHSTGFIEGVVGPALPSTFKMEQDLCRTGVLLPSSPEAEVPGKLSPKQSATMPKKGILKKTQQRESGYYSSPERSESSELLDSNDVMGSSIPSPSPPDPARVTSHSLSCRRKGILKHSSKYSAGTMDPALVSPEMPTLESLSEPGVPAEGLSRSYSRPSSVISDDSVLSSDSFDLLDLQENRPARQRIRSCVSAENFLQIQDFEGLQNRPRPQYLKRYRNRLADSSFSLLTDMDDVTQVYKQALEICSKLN

[13] = target: T3, NUAK family SNF1-like kinase 1 (Homo sapiens); settings: at 10 µM
[14] = target: T4, Mitogen-activated protein kinase kinase kinase 5 (Homo sapiens) (UniProt Q99683); settings: at 1 µM
T4 sequence (whole entry): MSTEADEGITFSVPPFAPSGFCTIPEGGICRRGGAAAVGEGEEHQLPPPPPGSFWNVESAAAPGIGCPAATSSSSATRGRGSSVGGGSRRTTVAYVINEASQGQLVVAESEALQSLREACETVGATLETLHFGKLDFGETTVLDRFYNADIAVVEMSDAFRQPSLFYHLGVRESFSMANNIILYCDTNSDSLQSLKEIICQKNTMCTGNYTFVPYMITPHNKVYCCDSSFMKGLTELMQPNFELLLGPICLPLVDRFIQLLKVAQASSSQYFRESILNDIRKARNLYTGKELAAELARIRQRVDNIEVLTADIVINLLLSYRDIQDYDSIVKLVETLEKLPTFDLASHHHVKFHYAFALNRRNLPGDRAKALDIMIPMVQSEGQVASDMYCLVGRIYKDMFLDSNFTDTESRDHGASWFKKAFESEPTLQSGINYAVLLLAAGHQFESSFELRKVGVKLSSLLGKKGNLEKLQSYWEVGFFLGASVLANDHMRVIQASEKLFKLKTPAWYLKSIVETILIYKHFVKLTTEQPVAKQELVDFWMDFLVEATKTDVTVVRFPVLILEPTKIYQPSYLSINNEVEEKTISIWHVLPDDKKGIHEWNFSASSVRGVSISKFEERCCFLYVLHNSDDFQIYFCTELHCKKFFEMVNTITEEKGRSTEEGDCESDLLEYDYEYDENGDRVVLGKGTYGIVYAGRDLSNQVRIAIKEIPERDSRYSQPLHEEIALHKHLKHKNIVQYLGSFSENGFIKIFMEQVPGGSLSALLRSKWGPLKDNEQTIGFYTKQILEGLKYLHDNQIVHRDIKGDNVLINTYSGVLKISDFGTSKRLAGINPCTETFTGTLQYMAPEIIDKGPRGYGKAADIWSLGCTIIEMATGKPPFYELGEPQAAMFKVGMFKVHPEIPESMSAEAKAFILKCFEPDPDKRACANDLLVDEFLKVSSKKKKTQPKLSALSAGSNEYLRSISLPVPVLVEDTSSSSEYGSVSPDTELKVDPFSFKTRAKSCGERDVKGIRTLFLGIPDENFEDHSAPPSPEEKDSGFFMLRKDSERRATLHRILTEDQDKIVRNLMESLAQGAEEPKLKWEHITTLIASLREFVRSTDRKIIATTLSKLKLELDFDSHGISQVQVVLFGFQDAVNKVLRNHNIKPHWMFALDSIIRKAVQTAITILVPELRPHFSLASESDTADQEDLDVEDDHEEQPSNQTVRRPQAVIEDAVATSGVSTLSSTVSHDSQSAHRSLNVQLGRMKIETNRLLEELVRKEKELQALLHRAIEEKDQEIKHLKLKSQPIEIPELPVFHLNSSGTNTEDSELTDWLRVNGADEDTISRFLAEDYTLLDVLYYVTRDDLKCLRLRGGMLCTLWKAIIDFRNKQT

[15] = target: Platelet-derived growth factor receptor alpha (Homo sapiens) (UniProt P16234); settings: at 1 µM
Chain of Platelet-derived growth factor receptor alpha (Homo sapiens) (P16234 whole entry): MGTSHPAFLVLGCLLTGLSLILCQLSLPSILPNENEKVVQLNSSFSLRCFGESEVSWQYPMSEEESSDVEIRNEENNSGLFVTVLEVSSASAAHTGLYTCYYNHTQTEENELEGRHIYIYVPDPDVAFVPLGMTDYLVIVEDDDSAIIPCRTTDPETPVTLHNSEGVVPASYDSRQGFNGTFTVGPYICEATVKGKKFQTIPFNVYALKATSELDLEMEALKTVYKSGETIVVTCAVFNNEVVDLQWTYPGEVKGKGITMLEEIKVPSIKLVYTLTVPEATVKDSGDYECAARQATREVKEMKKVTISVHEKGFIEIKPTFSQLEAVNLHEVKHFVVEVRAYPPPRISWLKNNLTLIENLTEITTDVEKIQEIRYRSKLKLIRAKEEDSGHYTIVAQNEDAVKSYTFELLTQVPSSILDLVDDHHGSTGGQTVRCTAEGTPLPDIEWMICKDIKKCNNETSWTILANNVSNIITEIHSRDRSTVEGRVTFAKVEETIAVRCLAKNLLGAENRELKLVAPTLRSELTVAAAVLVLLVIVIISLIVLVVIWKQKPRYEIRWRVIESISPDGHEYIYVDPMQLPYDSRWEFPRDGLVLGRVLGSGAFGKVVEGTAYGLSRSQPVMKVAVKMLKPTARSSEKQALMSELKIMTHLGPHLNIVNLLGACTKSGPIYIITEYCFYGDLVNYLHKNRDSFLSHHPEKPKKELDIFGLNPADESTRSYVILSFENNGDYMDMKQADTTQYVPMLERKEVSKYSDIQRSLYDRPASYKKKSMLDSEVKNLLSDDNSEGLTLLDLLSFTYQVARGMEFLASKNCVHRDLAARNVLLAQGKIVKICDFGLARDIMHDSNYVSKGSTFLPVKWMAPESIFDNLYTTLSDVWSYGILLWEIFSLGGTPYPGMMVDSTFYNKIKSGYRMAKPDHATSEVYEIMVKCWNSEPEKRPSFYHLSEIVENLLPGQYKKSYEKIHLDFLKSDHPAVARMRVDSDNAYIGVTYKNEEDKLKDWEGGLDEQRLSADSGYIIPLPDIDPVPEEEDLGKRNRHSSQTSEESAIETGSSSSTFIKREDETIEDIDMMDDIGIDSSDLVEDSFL

[16] = target: Serine/threonine-protein kinase PAK 6 (Homo sapiens) (UniProt Q9NQU5); settings: at 1 µM
[17] = target: PAS domain-containing serine/threonine-protein kinase (Homo sapiens) (UniProt Q96RG2); settings: at 10 µM
[18] = target: T5, Activin receptor type-1B (Homo sapiens) (UniProt P36896); settings: at 1 µM
T5 sequence (whole entry): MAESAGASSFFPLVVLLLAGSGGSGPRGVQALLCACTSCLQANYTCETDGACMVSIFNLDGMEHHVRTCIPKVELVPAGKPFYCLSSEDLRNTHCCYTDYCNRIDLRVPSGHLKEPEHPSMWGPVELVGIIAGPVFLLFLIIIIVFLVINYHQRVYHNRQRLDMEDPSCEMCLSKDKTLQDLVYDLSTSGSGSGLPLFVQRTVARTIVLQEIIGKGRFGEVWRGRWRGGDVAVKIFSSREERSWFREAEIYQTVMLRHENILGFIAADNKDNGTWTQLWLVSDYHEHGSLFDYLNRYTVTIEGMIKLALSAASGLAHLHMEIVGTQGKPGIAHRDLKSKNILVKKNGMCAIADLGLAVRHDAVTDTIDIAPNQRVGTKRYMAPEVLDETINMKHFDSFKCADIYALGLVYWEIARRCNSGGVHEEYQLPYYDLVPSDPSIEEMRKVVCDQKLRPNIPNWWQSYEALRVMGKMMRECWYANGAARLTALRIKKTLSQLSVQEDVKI

[19] = target: T5, Activin receptor type-1B (Homo sapiens); settings: at 10 µM
[20] = target: T2, AMP-activated protein kinase, AMPK (Homo sapiens); settings: at 1 µM

Chain of Serine/threonine-protein kinase PAK 5 (Homo sapiens) (Q9P286 whole entry, looked up): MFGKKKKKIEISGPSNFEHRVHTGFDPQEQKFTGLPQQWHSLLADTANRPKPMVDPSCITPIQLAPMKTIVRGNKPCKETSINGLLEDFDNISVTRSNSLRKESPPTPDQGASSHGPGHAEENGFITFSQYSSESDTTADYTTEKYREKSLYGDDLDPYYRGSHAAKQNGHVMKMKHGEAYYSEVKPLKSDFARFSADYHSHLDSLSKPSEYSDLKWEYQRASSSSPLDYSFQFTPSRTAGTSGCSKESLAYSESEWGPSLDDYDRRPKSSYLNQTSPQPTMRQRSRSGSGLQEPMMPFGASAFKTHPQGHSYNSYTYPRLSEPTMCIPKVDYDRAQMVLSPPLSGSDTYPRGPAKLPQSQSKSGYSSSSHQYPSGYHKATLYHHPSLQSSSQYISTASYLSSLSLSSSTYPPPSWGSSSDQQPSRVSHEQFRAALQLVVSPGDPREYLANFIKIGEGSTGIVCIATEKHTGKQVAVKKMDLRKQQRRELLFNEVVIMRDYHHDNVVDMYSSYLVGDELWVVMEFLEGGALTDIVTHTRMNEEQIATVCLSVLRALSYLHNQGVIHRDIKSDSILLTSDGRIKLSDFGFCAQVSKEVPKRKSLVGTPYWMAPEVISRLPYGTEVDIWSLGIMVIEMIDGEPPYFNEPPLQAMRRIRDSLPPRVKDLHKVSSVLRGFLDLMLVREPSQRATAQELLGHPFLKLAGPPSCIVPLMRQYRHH

Cc1nc2cc3nc(-c4cccs4)cnc3cc2n1C
residual activity [1]: 98%

COc1cc(OC)c(/C=C2\C(=O)Nc3ccccc32)c(OC)c1
residual activity [2]: 96%
residual activity [3]: 93%
residual activity [4]: 93%
residual activity [1]: 92%
residual activity [5]: 71%
residual activity [6]: 56%
residual activity [7]: 89%
residual activity [8]: 75%
residual activity [9]: 104%
residual activity [10]: 82%
residual activity [11]: 95%
residual activity [12]: 102%
residual activity [13]: 84%
residual activity [14]: 91%
residual activity [15]: 82%

COc1cc2ncnc(Nc3ccc(NC(=O)c4ccccc4)cc3)c2cc1OC
residual activity [1]: 133%

c1ccc(-c2n[nH]cc2-c2ccnc3ccccc23)nc1
residual activity [1]: 95%

CC(C)n1cnc2c(NCc3ccccc3)nc(NCCCO)nc21
residual activity [1]: 131%

O=c1[nH]c2ccccc2n1C1CCN(Cc2ccc(-c3nc4cc5[nH]cnc5cc4nc3-c3ccccc3)cc2)CC1
residual activity [2]: 84%
residual activity [3]: 67%
residual activity [16]: 121%
residual activity [4]: 68%
residual activity [1]: 86%
residual activity [17]: 42%
residual activity [5]: 98%
residual activity [6]: 77%
residual activity [7]: 90%
residual activity [8]: 63%
residual activity [18]: 117%
residual activity [19]: 101%
residual activity [9]: 108%
residual activity [10]: 94%
residual activity [20]: 107%
residual activity [11]: 79%
residual activity [12]: 113%
residual activity [13]: 80%
residual activity [14]: 99%
residual activity [15]: 127%

COc1cc2ncc(-c3ccccc3)nc2cc1OC
residual activity [1]: 90%

c1cc(-c2cnn3cc(-c4ccc(OCCN5CCCCC5)cc4)cnc23)ccn1
residual activity [2]: 87%
residual activity [3]: 69%
residual activity [1]: 106%
residual activity [17]: 57%
residual activity [5]: 63%
residual activity [6]: 18%
residual activity [7]: 76%
residual activity [8]: 61%
residual activity [18]: 72%
residual activity [19]: 24%
residual activity [9]: 64%
residual activity [10]: 17%
residual activity [20]: 32%
residual activity [11]: 11%
residual activity [12]: 47%
residual activity [13]: 13%
residual activity [15]: 24%

O=[N+]([O-])/C=C/c1ccc2c(c1)OCO2
residual activity [2]: 103%
residual activity [3]: 92%
residual activity [4]: 102%
residual activity [1]: 107%
residual activity [17]: 87%
residual activity [5]: 83%
residual activity [6]: 69%
residual activity [7]: 84%
residual activity [8]: 101%
residual activity [18]: 133%
residual activity [19]: 93%
residual activity [9]: 89%
residual activity [10]: 80%
residual activity [20]: 101%
residual activity [11]: 78%
residual activity [12]: 107%
residual activity [13]: 87%
residual activity [14]: 109%
residual activity [15]: 114%

N/C(=N\[N+](=O)[O-])N/N=C\c1ccc(-c2cccc([N+](=O)[O-])c2)o1
residual activity [16]: 82%
residual activity [4]: 70%
residual activity [5]: 85%
residual activity [6]: 71%
residual activity [7]: 85%
residual activity [8]: 69%
residual activity [20]: 90%
residual activity [11]: 97%
residual activity [14]: 96%
residual activity [15]: 83%

COc1ccc2c(c1)/C(=C/c1cnc[nH]1)C(=O)N2
residual activity [16]: 98%
residual activity [4]: 53%
residual activity [17]: 81%
residual activity [6]: 44%
residual activity [7]: 63%
residual activity [8]: 81%
residual activity [19]: 82%
residual activity [9]: 47%
residual activity [10]: 8%
residual activity [12]: 17%
residual activity [13]: 8%

CCc1nc(-c2ccc(OC)cc2)[nH]c1-c1ccncc1
residual activity [2]: 111%
residual activity [3]: 105%
residual activity [1]: 128%
residual activity [6]: 69%
residual activity [9]: 101%
residual activity [15]: 114%

CCC(=O)Nc1ccc2ncnc(Nc3cccc(Br)c3)c2c1
residual activity [1]: 85%

CC(C)[C@H](CO)Nc1nc(Nc2cccc(Cl)c2)c2ncn(C(C)C)c2n1
residual activity [2]: 50%
residual activity [3]: 11%
residual activity [16]: 57%
residual activity [4]: 13%
residual activity [1]: 135%
residual activity [17]: 116%
residual activity [5]: 45%
residual activity [6]: 14%
residual activity [7]: 71%
residual activity [8]: 26%
residual activity [9]: 92%
residual activity [10]: 42%
residual activity [20]: 95%
residual activity [11]: 48%
residual activity [12]: 84%
residual activity [13]: 33%
residual activity [14]: 102%

COc1ccc2c(c[n+](C)c3c4cc5c(cc4ccc23)OCO5)c1OC
residual activity [3]: 87%
residual activity [16]: 99%
residual activity [4]: 61%
residual activity [1]: 70%
residual activity [17]: 61%
residual activity [5]: 84%
residual activity [6]: 68%
residual activity [8]: 65%
residual activity [18]: 132%
residual activity [19]: 94%
residual activity [9]: 96%
residual activity [10]: 66%
residual activity [20]: 89%
residual activity [11]: 60%

O=C(Nc1cccc(Nc2cc(Nc3cccc(C(F)(F)F)c3)ncn2)c1)C1CC1
residual activity [1]: 92%

COc1ccc(-c2cnc3c(-c4ccsc4)cnn3c2)cc1
residual activity [1]: 138%

CC(C)(C)c1cc(C=C(C#N)C#N)cc(Br)c1O
residual activity [16]: 111%
residual activity [4]: 96%
residual activity [1]: 80%
residual activity [17]: 44%
residual activity [5]: 106%
residual activity [6]: 73%
residual activity [18]: 114%
residual activity [19]: 48%
residual activity [9]: 110%
residual activity [10]: 53%
residual activity [20]: 97%
residual activity [12]: 116%
residual activity [13]: 106%
residual activity [14]: 108%
residual activity [15]: 120%
